# Data published in PubChem BioAssay (NCI).
# Compounds without any hit were thinned out: in the full panel of roughly 83,000, 20% have a hit.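 Results are percent growth after 48 hours of single-concentration exposure. 100 means growth as in untreated cells, lower positive values show inhibition; negative values down to -100 show cell death.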 Unmarked numbers belong to inactive results. The source made the active and inactive calls. Rule for the calls: active = growth percent below 10; inactive = the rest.
# Key:
# Assay in all cases: NCI-60 one-dose screen, 48 h (100 = growth as untreated, 0 = no growth, -100 = all killed)
# Conditions in all cases: 10 µM
# T-47D breast = tested on: T-47D breast
# BT-549 breast = tested on: BT-549 breast
# MDA-MB-435 melanoma = tested on: MDA-MB-435 melanoma
# SW-620 colon = tested on: SW-620 colon
# MCF7 breast = tested on: MCF7 breast
# HCT-116 colon = tested on: HCT-116 colon
# HCC-2998 colon = tested on: HCC-2998 colon
# KM12 colon = tested on: KM12 colon
Structure (SMILES),growth (T-47D breast),growth (BT-549 breast),growth (MDA-MB-435 melanoma),growth (SW-620 colon),growth (MCF7 breast),growth (HCT-116 colon),growth (HCC-2998 colon),growth (KM12 colon)
COc1ccc2oc(=O)cc(C(c3ccc[nH]3)c3ccc[nH]3)c2c1,22.5%,-13.4% (active),-24.3% (active),25.6%,13.9%,-3.62% (active),-5.71% (active),4.33% (active)
CCOC(=O)c1cc2c(n1Cc1ccccc1)-c1oncc1CC2,93.8%,92.7%,-27.4% (active),32.9%,80.3%,89%,83.6%,31.4%
Nc1nc2c(nnn2C2CC(O)C(CO)O2)c(=O)[nH]1 (centres undefined),49.8%,61.5%,41.1%,33.1%,37.4%,49.5%,51.3%,44.7%
Cn1cnc([N+](=O)[O-])c1/C=C1\Oc2ccc(Cl)cc2C1=O,85.1%,109%,86.2%,72%,40.2%,22.4%,97.4%,82.9%
O=C(NNc1nc(N2CCCC2)nc(N2CCCC2)n1)c1ccccc1,97.6%,112%,117%,104%,96.2%,109%,106%,104%
Cn1c(=O)c2[nH]c(C(O)c3ccc(Cl)cc3)nc2n(C)c1=O (centres undefined),101%,93.6%,101%,89.5%,96.6%,95%,97.8%,97.3%
Cc1nc(N)sc1Sc1nc2ccc(Cl)cc2c(=O)n1-c1ccc(Oc2ccccc2)cc1,75.5%,63.2%,88.1%,66.1%,87.4%,33.3%,74.1%,79.8%
CN1/C(=C\C(I)C(I)C2=[N+](C)c3ccccc3C2(C)C)C(C)(C)c2ccccc21 (centres undefined),-0.299% (active),13.3%,11.8%,16.1%,4.83% (active),9.19% (active),12.6%,13.2%
O=C(COc1ccc(-c2nc3ccccc3[nH]2)cc1)N=Nc1c(O)[nH]c2ccccc12,59%,106%,69.8%,85.6%,42.5%,40.9%,109%,58.2%
O=C(Nc1cccc(Cl)c1)Nc1cc2ncncc2cc1OCc1cccc(F)c1,-5.19% (active),44.8%,0.458% (active),23.9%,6.04% (active),8.63% (active),35.7%,9.08% (active)
COc1cc(Cn2c(-c3ccccc3)cc3c2-c2oncc2CC3)cc(OC)c1,45.8%,8.36% (active),-39.5% (active),23.8%,14.1%,6.79% (active),17.4%,10.2%
Cc1ccc(C(=O)O)c(N)c1C,94.5%,94.3%,105%,104%,92.6%,92%,106%,95%
CNC(=O)c1cc(Oc2ccc(NC(=O)Nc3ccc(Cl)c(OC4CCCCC4)c3)c(F)c2)ccn1,5.13% (active),72.6%,45.3%,62.9%,27.8%,11.9%,82.6%,26.2%
COc1ccc(-c2nnc(COc3ccc(NC(=O)Nc4cccc(C(F)(F)F)c4)cc3F)o2)cc1,34.8%,82.7%,61.6%,54.3%,88.7%,56.7%,50.9%,24%
CCCCCc1cc[n+](CC(=O)c2ccc(Cl)cc2)cc1,90.6%,86.6%,86.7%,83.2%,89.7%,59%,91%,73.4%
Cc1c(C(=O)N[C@H](CO)Cc2ccccc2)[nH]c2ccc(Cl)cc2c1=O,89.9%,107%,89.3%,101%,92.7%,97.4%,94.4%,106%
CCOC(=O)CNC(=O)Nc1ccc(Oc2ccc(NC(=O)NCC(=O)OCC)cc2)cc1,106%,111%,95.4%,98%,76.4%,98.1%,93.3%,105%
O=C(Nc1ccc(Oc2ccc(Nc3nc4ccccc4s3)cc2)cc1)Nc1ccc(Cl)c(Cl)c1,13.9%,59.5%,25.4%,33.6%,29.3%,16.8%,29.4%,20.7%
COC(=O)CCCCCCCCC(C)c1ccc(C(C)=O)cc1 (centres undefined),94.4%,130%,97.1%,103%,118%,110%,99.6%,103%
Nc1c(C(=O)Nc2ccccc2F)sc2nc3c(cc12)C(=O)CCC3,40.2%,59.8%,-25.9% (active),30%,22.9%,32%,43.8%,24.6%
COc1ccc(-c2cc(=O)n(-c3nc4ccccc4[nH]3)[nH]2)cc1OC,94.5%,76.2%,50.6%,77.8%,74.4%,74.6%,102%,105%
O=C(NCc1cn(Cc2cccc(Oc3ccccc3)c2)nn1)c1cccnc1Nc1ccccc1,72.3%,81.8%,-8.66% (active),40.8%,18.1%,26.1%,57.1%,29.5%
Cc1ccc2c3c(cccc13)-c1ccccc1C2=O,84.9%,106%,98.9%,93%,96.6%,86.4%,89%,54.4%
N#CCC1CCCC1,101%,112%,91.2%,104%,92.8%,99.8%,104%,110%
N=C(N)c1ccc(-c2ccc(-c3ccccc3)s2)cc1F,-65.6% (active),-96.8% (active),-84.2% (active),-85.4% (active),-71.7% (active),-91.8% (active),-79.1% (active),-86.1% (active)
COc1ccc(CSc2nc3cc(OC)c(OC)cc3c(=O)n2-c2ccc(OC)cc2OC)cc1,75.6%,93.9%,62%,90.3%,83.1%,62.9%,101%,78.1%
CC(C)/C=N/NC(N)=S,45.6%,105%,86.4%,76.4%,8.48% (active),8.16% (active),96.4%,112%
COc1ccc(/C(=C/c2cc(OC)c(OC)cc2[N+](=O)[O-])C(=O)O)cc1,94.8%,111%,116%,105%,105%,116%,107%,121%
